# The supplement of paper PMC8728848
# About 410 targets per protein were measured; listed, in parts, are those with the strongest signals and a random draw of the rest.
# B1: BT3172pd (Bacteroides thetaiotaomicron) (protein)
# chain: MLPLRAEHYYYKQISLKEGLPSNVRCILRDEQGFIWIGTKAGLGKFDGHQLKRYKHQANDPHSLLHNLIYQIAEDKQHNIWILTEKGIARYQQQSNNFTFPTDEEGNYITAYSFCLVPDGILFGGKDRIYKYSYKDSSLRLLQYFNANSFKITALSVWDSKTLLCCSRWTGLYLVDLQTGEHRRPPFDCGPEITSMITDSKNRIWIAPYSGGLRCYSRDGKLSASYTTHNSSLSNDIVLSLAEREEQLWIGTDGGGINILHPETGEISQLEYIPGRENYSLPANSILCLHNDYNNNVWAGSTCNGLISIREVSMKTYTDVVPGNDRGLSNGTVRSLYRQSPDSIWIGTDGGGINLFSPHTEKFTHYSSTWGDKVAFISGFTPGKLLISLFSKGVFVFNPATGEKQPFTIIDKETTTRLCNRGKSVNLYQNTPNTVLFLGDHIYQYHLKEKKFSTITEEEGKDIVGTLVPFDHQENLTYINDIKHIYELDDQTSRLKTVFECYTDTVISSVSHDEQGHFWIGSNFGLIHYDPVLKSRTLVPTNLFTEINMVLCDQKGKVWIGVDNMLFAYFIKEQKFVLFGESNGAIQNEYLPNARLVNEQGDAYIGGVKGMLRIDGQLLLNTSEMPELQLLDITINGESANHEWYNHPAKISVPWNSNISIRIMSREEDIFRQKIYRYQIEGLNNEYTESYNPELVIRSLLPGSYRIMASCTAKDGSWIPDQQVLELTVLPPWYRTHHHHHH
# What was measured:
# Experiment in all cases: glycan array binding signal (z-score within array); higher = stronger binding
# Details in all cases: glycan notation: IUPAC condensed, linker removed
# [1] = target: Fuc(a1-2)Gal(b1-3)GalNAc(b1-3)Gal
# Procedure, shortened: (§1)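 The binding signal is a Z-score computed within each array. Data were drawn from 3228 arrays in the Consortium for Functional Glycomics database, restricted to those with a known protein sequence. Scores were averaged over arrays of the same protein sequence at different concentrations or buffers, and over linkers, and negative values can be taken as non-binding.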
# [2] = target: Fuc(a1-2)Gal(b1-4)GlcNAc(b1-3)Gal(b1-4)GlcNAc(b1-3)Gal(b1-4)GlcNAc
# Procedure, shortened: as §1
# [3] = target: Fuc(a1-2)Gal(b1-4)GlcNAc(b1-3)GalNAc
# Procedure, shortened: as §1
# [4] = target: Fuc(a1-2)Gal(b1-4)[Fuc(a1-3)]GlcNAc(b1-3)Gal(b1-4)[Fuc(a1-3)]GlcNAc
# Procedure, shortened: as §1
# [5] = target: Fuc(a1-2)[Gal(a1-3)]Gal(b1-3)GalNAc
# Procedure, shortened: as §1
# [6] = target: Fuc(a1-2)[Gal(a1-3)]Gal(b1-4)GlcNAc
# Procedure, shortened: as §1
# [7] = target: Fuc(a1-2)[Gal(a1-3)]Gal(b1-4)GlcNAc(b1-3)[Fuc(a1-2)[Gal(a1-3)]Gal(b1-4)GlcNAc(b1-6)]GalNAc
# Procedure, shortened: as §1
# [8] = target: Fuc(a1-2)[Gal(a1-3)]Gal(b1-4)[Fuc(a1-3)]GlcNAc(b1-3)GalNAc
# Procedure, shortened: as §1
# [9] = target: Fuc(a1-2)[GalNAc(a1-3)]Gal(b1-4)GlcNAc
# Procedure, shortened: as §1
# [10] = target: Fuc(a1-3)GlcNAc
# Procedure, shortened: as §1
# [11] = target: Fuc(a1-3)[Gal(b1-4)]GlcNAc(b1-2)Man(a1-3)[Fuc(a1-3)[Gal(b1-4)]GlcNAc(b1-2)Man(a1-6)]Man(b1-4)GlcNAc(b1-4)[Fuc(a1-6)]GlcNAc
# Procedure, shortened: as §1
# [12] = target: Gal(a1-2)Gal
# Procedure, shortened: as §1
# [13] = target: Gal(a1-3)Gal(b1-4)Glc
# Procedure, shortened: as §1
# [14] = target: Gal(a1-3)Gal(b1-4)GlcNAc
# Procedure, shortened: as §1
# [15] = target: Gal(a1-3)Gal(b1-4)[Fuc(a1-3)]GlcNAc(b1-2)Man(a1-3)[Gal(a1-3)Gal(b1-4)[Fuc(a1-3)]GlcNAc(b1-2)Man(a1-6)]Man(b1-4)GlcNAc(b1-4)GlcNAc
# Procedure, shortened: as §1
# [16] = target: Gal(a1-3)[Gal(a1-4)]Gal(b1-4)GlcNAc
# Procedure, shortened: as §1
# [17] = target: Gal(b1-3)GlcNAc(b1-6)[Gal(b1-3)]GalNAc
# Procedure, shortened: as §1
# [18] = target: Gal(b1-4)GlcNAc(b1-2)Man(a1-3)[Gal(b1-4)GlcNAc(b1-2)Man(a1-6)]Man(b1-4)GlcNAc(b1-4)[Fuc(a1-6)]GlcNAc
# Procedure, shortened: as §1
# [19] = target: Gal(b1-4)GlcNAc(b1-2)Man(a1-3)[Man(a1-6)]Man(b1-4)GlcNAc(b1-4)GlcNAc
# Procedure, shortened: as §1
# [20] = target: Gal(b1-4)GlcNAc(b1-2)Man(a1-6)[GlcNAc(b1-2)Man(a1-3)]Man(b1-4)GlcNAc(b1-4)GlcNAc
# Procedure, shortened: as §1
# [21] = target: Gal(b1-4)GlcNAc(b1-2)[Gal(b1-4)GlcNAc(b1-4)]Man(a1-3)[GlcNAc(b1-4)][Gal(b1-4)GlcNAc(b1-2)Man(a1-6)]Man(b1-4)GlcNAc(b1-4)GlcNAc
# Procedure, shortened: as §1
# [22] = target: Gal(b1-4)GlcNAc(b1-3)Gal(b1-4)GlcNAc(b1-3)Gal(b1-4)GlcNAc(b1-3)Gal(b1-4)GlcNAc(b1-3)Gal(b1-4)GlcNAc(b1-2)Man(a1-3)[Gal(b1-4)GlcNAc(b1-3)Gal(b1-4)GlcNAc(b1-3)Gal(b1-4)GlcNAc(b1-3)Gal(b1-4)GlcNAc(b1-3)Gal(b1-4)GlcNAc(b1-2)Man(a1-6)]Man(b1-4)GlcNAc(b1-4)GlcNAc
# Procedure, shortened: as §1
# [23] = target: Gal(b1-4)GlcNAc(b1-3)Gal(b1-4)GlcNAc(b1-3)GalNAc
# Procedure, shortened: as §1
# [24] = target: Gal(b1-4)GlcNAc(b1-3)Gal(b1-4)[Fuc(a1-3)]GlcNAc(b1-3)Gal(b1-4)[Fuc(a1-3)]GlcNAc
# Procedure, shortened: as §1
# [25] = target: Gal3S(b1-4)GlcNAc
# Procedure, shortened: as §1
# [26] = target: GalNAc(a1-3)GalNAc
# Procedure, shortened: as §1
# [27] = target: GalNAc(b1-4)GlcNAc(b1-2)Man(a1-3)[GalNAc(b1-4)GlcNAc(b1-2)Man(a1-6)]Man(b1-4)GlcNAc(b1-4)GlcNAc
# Procedure, shortened: as §1
# [28] = target: GalNAc3S(b1-4)[Fuc(a1-3)]GlcNAc
# Procedure, shortened: as §1
# [29] = target: Glc(a1-6)Glc(a1-6)Glc(a1-6)Glc
# Procedure, shortened: as §1
# [30] = target: GlcA3S(b1-3)Gal(b1-4)GlcNAc(b1-2)Man
# Procedure, shortened: as §1
# [31] = target: GlcNAc(a1-4)Gal(b1-4)GlcNAc(b1-3)Gal(b1-4)GlcNAc
# Procedure, shortened: as §1
# [32] = target: GlcNAc(b1-2)[GlcNAc(b1-6)]Man(a1-6)[GlcNAc(b1-4)][GlcNAc(b1-2)Man(a1-3)]Man(b1-4)GlcNAc(b1-4)GlcNAc
# Procedure, shortened: as §1
# [33] = target: GlcNAc(b1-3)Gal(b1-4)GlcNAc(b1-3)Gal(b1-4)GlcNAc(b1-2)[GlcNAc(b1-3)Gal(b1-4)GlcNAc(b1-3)Gal(b1-4)GlcNAc(b1-6)]Man(a1-6)[GlcNAc(b1-3)Gal(b1-4)GlcNAc(b1-3)Gal(b1-4)GlcNAc(b1-2)Man(a1-3)]Man(b1-4)GlcNAc(b1-4)[Fuc(a1-6)]GlcNAc
# Procedure, shortened: as §1
# [34] = target: GlcNAc(b1-3)GalNAc
# Procedure, shortened: as §1
# [35] = target: Man(a1-3)[Man(a1-6)]Man
# Procedure, shortened: as §1
# [36] = target: Man(a1-3)[Man(a1-6)]Man(b1-4)GlcNAc(b1-4)GlcNAc
# Procedure, shortened: as §1
# [37] = target: Neu5Ac(a2-3)Gal(b1-3)[Fuc(a1-4)]GlcNAc
# Procedure, shortened: as §1
# [38] = target: Neu5Ac(a2-3)Gal(b1-3)[GlcNAc(b1-6)]GalNAc
# Procedure, shortened: as §1
# [39] = target: Neu5Ac(a2-3)Gal(b1-4)Glc
# Procedure, shortened: as §1
# [40] = target: Neu5Ac(a2-3)Gal(b1-4)GlcNAc(b1-2)[Neu5Ac(a2-3)Gal(b1-4)GlcNAc(b1-4)]Man(a1-3)[GlcNAc(b1-4)][Neu5Ac(a2-3)Gal(b1-4)GlcNAc(b1-2)[Neu5Ac(a2-3)Gal(b1-4)GlcNAc(b1-6)]Man(a1-6)]Man(b1-4)GlcNAc(b1-4)GlcNAc
# Procedure, shortened: as §1
# [41] = target: Neu5Ac(a2-3)Gal(b1-4)GlcNAc(b1-3)GalNAc
# Procedure, shortened: as §1
# [42] = target: Neu5Ac(a2-3)Gal(b1-4)GlcNAc(b1-6)[Gal(b1-3)]GalNAc
# Procedure, shortened: as §1
# [43] = target: Neu5Ac(a2-3)Gal(b1-4)GlcNAc6S
# Procedure, shortened: as §1
# [44] = target: Neu5Ac(a2-3)Gal(b1-4)[Fuc(a1-3)]GlcNAc(b1-2)Man
# Procedure, shortened: as §1
# [45] = target: Neu5Ac(a2-3)Gal6S(b1-4)GlcNAc
# Procedure, shortened: as §1
# [46] = target: Neu5Ac(a2-6)Gal
# Procedure, shortened: as §1
# [47] = target: Neu5Ac(a2-6)Gal(b1-4)GlcNAc(b1-2)Man(a1-6)[Gal(b1-4)GlcNAc(b1-2)Man(a1-3)]Man(b1-4)GlcNAc(b1-4)GlcNAc
# Procedure, shortened: as §1
# [48] = target: Neu5Ac(a2-6)Gal(b1-4)GlcNAc(b1-3)Gal(b1-4)GlcNAc(b1-2)Man(a1-3)[Neu5Ac(a2-6)Gal(b1-4)GlcNAc(b1-3)Gal(b1-4)GlcNAc(b1-2)Man(a1-6)]GalNAc
# Procedure, shortened: as §1
# [49] = target: Neu5Ac(a2-6)Gal(b1-4)GlcNAc(b1-3)Gal(b1-4)GlcNAc(b1-6)[Gal(b1-3)]GalNAc
# Procedure, shortened: as §1
# [50] = target: Neu5Ac(a2-6)Gal(b1-4)GlcNAc(b1-3)[Neu5Ac(a2-6)Gal(b1-4)GlcNAc(b1-6)]GalNAc
# Procedure, shortened: as §1
# [51] = target: Neu5Ac(a2-6)Gal(b1-4)GlcNAc(b1-6)GalNAc
# Procedure, shortened: as §1
# [52] = target: Neu5Ac(a2-8)Neu5Ac(a2-3)Gal(b1-4)GlcNAc
# Procedure, shortened: as §1
# [53] = target: Neu5Ac(b2-6)Gal(b1-4)GlcNAc
# Procedure, shortened: as §1
# [54] = target: Neu5Ac(b2-6)GalNAc
# Procedure, shortened: as §1
binder,measurement,setting,value
B1,glycan array binding signal (z-score),[1],-1.16
same,glycan array binding signal (z-score),[2],-0.03
same,glycan array binding signal (z-score),[3],-0.024
same,glycan array binding signal (z-score),[4],-0.649
same,glycan array binding signal (z-score),[5],0.258
same,glycan array binding signal (z-score),[6],-0.52
same,glycan array binding signal (z-score),[7],5.41
same,glycan array binding signal (z-score),[8],-0.194
same,glycan array binding signal (z-score),[9],-0.511
same,glycan array binding signal (z-score),[10],-0.076
same,glycan array binding signal (z-score),[11],2.04
same,glycan array binding signal (z-score),[12],-0.237
same,glycan array binding signal (z-score),[13],-0.327
same,glycan array binding signal (z-score),[14],-0.339
same,glycan array binding signal (z-score),[15],2.4
same,glycan array binding signal (z-score),[16],2.39
same,glycan array binding signal (z-score),[17],-0.299
same,glycan array binding signal (z-score),[18],-0.075
same,glycan array binding signal (z-score),[19],-0.349
same,glycan array binding signal (z-score),[20],0.924
same,glycan array binding signal (z-score),[21],-0.47
same,glycan array binding signal (z-score),[22],5.07
same,glycan array binding signal (z-score),[23],-0.264
same,glycan array binding signal (z-score),[24],-0.565
same,glycan array binding signal (z-score),[25],0.279
same,glycan array binding signal (z-score),[26],-0.288
same,glycan array binding signal (z-score),[27],-0.134
same,glycan array binding signal (z-score),[28],6.05
same,glycan array binding signal (z-score),[29],0.665
same,glycan array binding signal (z-score),[30],-0.286
same,glycan array binding signal (z-score),[31],-0.207
same,glycan array binding signal (z-score),[32],-0.604
same,glycan array binding signal (z-score),[33],-0.268
same,glycan array binding signal (z-score),[34],3.09
same,glycan array binding signal (z-score),[35],-0.387
same,glycan array binding signal (z-score),[36],0.075
same,glycan array binding signal (z-score),[37],-0.042
same,glycan array binding signal (z-score),[38],-0.406
same,glycan array binding signal (z-score),[39],4.78
same,glycan array binding signal (z-score),[40],-0.441
same,glycan array binding signal (z-score),[41],0.355
same,glycan array binding signal (z-score),[42],-0.43
same,glycan array binding signal (z-score),[43],2.43
same,glycan array binding signal (z-score),[44],-0.094
same,glycan array binding signal (z-score),[45],0.228
same,glycan array binding signal (z-score),[46],4.96
same,glycan array binding signal (z-score),[47],0.765
same,glycan array binding signal (z-score),[48],-0.692
same,glycan array binding signal (z-score),[49],6.02
same,glycan array binding signal (z-score),[50],5.76
same,glycan array binding signal (z-score),[51],0.094
same,glycan array binding signal (z-score),[52],-0.788
same,glycan array binding signal (z-score),[53],-1.02
same,glycan array binding signal (z-score),[54],0.736
